Measured values taken from PubChem BioAssay (EPA / NIEHS).
“And” between values parts separate entries of the source, which are not always exact repeats. Equal values may be shown once. Inconclusive results are not listed. Where a structure was tested more than once in an assay, its records may differ in their call. The source made the active and inactive calls. Rule for the calls: active = hit-call score of the fitted dose curve at least 0.9, where 1 is the maximum; inconclusive = response in the unintended direction; inactive = score below 0.9.

What follows are compounds tested against Estrogen receptor (Homo sapiens) (UniProt P03372) (assay: ATG_hERa_XSP2: Attagene TRANS-FACTORIAL Multi-Species (XSP2) HepG2 Assay for human Estrogen Receptor (ERa) (AID 2283827)).
Chain of Estrogen receptor (Homo sapiens) (P03372 whole entry, looked up): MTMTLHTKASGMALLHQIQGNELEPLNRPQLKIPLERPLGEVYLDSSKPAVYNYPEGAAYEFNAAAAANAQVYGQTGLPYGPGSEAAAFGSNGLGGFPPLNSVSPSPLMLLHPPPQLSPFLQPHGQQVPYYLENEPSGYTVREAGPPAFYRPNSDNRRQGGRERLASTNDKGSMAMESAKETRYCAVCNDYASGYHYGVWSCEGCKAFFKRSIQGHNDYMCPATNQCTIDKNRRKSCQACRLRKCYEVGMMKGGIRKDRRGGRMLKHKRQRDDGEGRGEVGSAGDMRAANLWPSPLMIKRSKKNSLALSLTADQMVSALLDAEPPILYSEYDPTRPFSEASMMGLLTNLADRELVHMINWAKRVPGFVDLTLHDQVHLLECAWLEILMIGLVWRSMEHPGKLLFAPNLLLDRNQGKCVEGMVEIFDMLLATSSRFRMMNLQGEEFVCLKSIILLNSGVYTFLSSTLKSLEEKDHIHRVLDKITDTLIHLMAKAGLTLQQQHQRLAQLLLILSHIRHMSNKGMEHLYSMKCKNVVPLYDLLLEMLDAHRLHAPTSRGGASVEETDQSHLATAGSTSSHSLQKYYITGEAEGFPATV
Procedure: ATG_XSP2_multi-species_TRANS is a cell-based, multiplexed assay created by modifying the existing Attagene TRANS-FACTORIAL system to include a panel of nuclear receptors from some or all the following species: human (Homo sapiens), mouse (Mus musculus), frog (Xenopus laevis), zebrafish (Danio rerio), chicken (Gallus gallus), and turtle (Chrysemys picta). The ECOTOX-FACTORIAL format uses HepG2, a human liver cell line, with measurements taken at 24 hours after chemical dosing in a 24-well plate. Xsp2 included 3 nM 6-alpha-fluorotestosterone and 1.5 nM norgestrel to stimulate the androgen receptor.ATG_hERa_XSP2 is one of 29 assay components measured or calculated from the ATG_XSP2_multi-species_TRANS assay. It is designed to make measurements of mRNA induction, a form of inducible reporter, as detected with fluorescence intensity signals by Reverse transcription polymerase chain reaction (RT-PCR) and Capillary electrophoresis technology.The assay endpoint ATG_hERa_XSP2 was analyzed in the positive analysis fitting direction relative to DMSO as the negative control and baseline of activity. Using a type of inducible reporter, measures of mRNA for gain-of-signal activity can be used to understand the reporter gene at the transcription factor-level as they relate to the gene ER. Furthermore, this assay endpoint can be referred to as a primary readout, because this assay has produced multiple assay endpoints where this one serves a reporter gene function. To generalize the intended target to other relatable targets, this assay endpoint is annotated to the nuclear receptor intended target family, where the subfamily is steroidal.
Human liver HepG2 cells are transiently transfected with multiple reporter transcription units (MRTUs) in 6-well plates using FuGene 6 reagent (Roche; 3 ml FuGene/1 mg DNA). The MRTU constructs are regulated by a cis-regulating element (promoter). […] A major difference between the CIS and TRANS system is that in CIS activities of endogenous TFs are measured, whereas the TRANS assay evaluates changes in activities of exogenous, chimeric NR-Gal4 proteins. […] At the end of 24 hour incubation, total RNA was isolated using TriZol reagent (Invitrogen). The isolated RNA is then reverse-transcribed using oligo(dT) primer and Mo-MLV reverse transcriptase (Invitrogen) with DNAse I (Ambion) treatment for 30 min. The one-tenth of the produced cDNA was amplified by PCR using Taq DNA polymerase (Invitrogen) and two reporter sequence-specific primers. The PCR products were fluorescently labeled by primer extension with 6-arboxyfluorescein (6-FAM) 5'-labeled reporter sequence-specific primer (2 min at 95 C, 20 s at 68 C and 10 min at 72 C) and these products were digested with 5U of HpaI (New England Biolabs) for 2h at 37 C. The fragments were purified using Qiaquick PCR columns (Qiagen), analyzed on an ABI 3130xL genetic analyzer (Applied Biosystems) with peak positions identified by using a set of X-rhodamine (ROX)-labeled MapMarker1000 molecular weight standards (BioVentures). The raw capillary electrophoresis data was processed using Attagraph software (Attagene).
For `CC(C)(C)c1cc(O)ccc1O`, the AC50 was 33.1 µM (active).
For `Clc1ccc(C2(Cn3cncn3)CC(Br)CO2)c(Cl)c1` (stereo not given), the AC50 was 4.43 µM (active) and 6.56 µM (active).
For `CC(=O)C=C(C)C`, the outcome was “inactive”.
For `Oc1c(I)cc(I)cc1I`, the AC50 was 3.11 µM (active).
With `O=S(=O)(c1ccc(Cl)cc1)c1ccc(Cl)cc1` the AC50 was 4.86 µM (active) and 27.8 µM (active).
With `CC(C)C1CCC(Cc2ccc(Cl)cc2)C1(O)Cn1cncn1` (stereo not given) the AC50 was 7.95 µM (active) and the outcome was “inactive”.
For `COP(=O)(OC)O/C(=C\Cl)c1cc(Cl)c(Cl)cc1Cl`, the AC50 was 9.68 µM (active).
In the case of `C[C@H]1CCCC(=O)CCC/C=C/c2cc(O)cc(O)c2C(=O)O1`, the AC50 is reported as 3.41 nM (active) and 1.59 nM (active).
In the case of `CC1(C)CCC(Cc2ccc(Cl)cc2)C1(O)Cn1cncn1` (stereo not given), the outcome is reported as “inactive”.
